# Laboratory results reported in paper PMC7862700, “An all-to-all approach to the identification of sequence-specific readers for epigenetic DNA modifications on cytosine”.
# Columns and labels:
# Test in all cases: DAPPL (digital affinity profiling via proximity ligation, sequencing); 10 mM Tris-HCl pH 7.5, 50 mM NaCl, 1 mM DTT, 4% glycerol, room temperature, 30 min; GST-TFs on glutathione beads, 16-mer random dsDNA library, 0.1% formaldehyde crosslink after washing; high values mean tight binding
# [1] = biological target: T1, FEV (Homo sapiens, UniProt Q99581 1-238); settings: protein: recombinant; tags: N-terminal GST; dsDNA, one strand shown
# T1 sequence: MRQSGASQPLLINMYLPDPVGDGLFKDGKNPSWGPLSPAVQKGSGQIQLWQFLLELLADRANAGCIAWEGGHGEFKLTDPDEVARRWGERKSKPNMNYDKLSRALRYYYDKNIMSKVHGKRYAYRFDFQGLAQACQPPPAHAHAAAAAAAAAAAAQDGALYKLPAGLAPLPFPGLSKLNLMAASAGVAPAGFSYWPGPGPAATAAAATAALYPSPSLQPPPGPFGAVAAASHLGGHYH
# In short: (§1)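 Beads coated with glutathione captured GST-fused human transcription factors that had been expressed in yeast, and the factors were then given DNA barcodes and pooled with a tag-only sample. The pools were incubated with 200 nmole of a random double-stranded 16-mer DNA library in Tris/NaCl/DTT/glycerol buffer for 30 min at room temperature, washed, crosslinked with 0.1% formaldehyde and proximity-ligated with BsaI/T4 ligase at 37 °C for 1 h. PCR amplification and Illumina NextSeq500 sequencing came last. Binding signal is each hexamer's read frequency for a factor divided by its frequency for the tag-only sample.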
# [2] = biological target: ETV5 (Homo sapiens, UniProt P41161 1-510); settings: protein: recombinant; tags: N-terminal GST; dsDNA, one strand shown
# In short: as §1
# [3] = biological target: HSF1 (Homo sapiens, UniProt Q00613 1-529); settings: protein: recombinant; tags: N-terminal GST; chain copies: 3; dsDNA, one strand shown
# In short: as §1
# [4] = biological target: T2, SPIC (Homo sapiens, UniProt Q8N5J4 1-248); settings: protein: recombinant; tags: N-terminal GST; dsDNA, one strand shown
# T2 sequence: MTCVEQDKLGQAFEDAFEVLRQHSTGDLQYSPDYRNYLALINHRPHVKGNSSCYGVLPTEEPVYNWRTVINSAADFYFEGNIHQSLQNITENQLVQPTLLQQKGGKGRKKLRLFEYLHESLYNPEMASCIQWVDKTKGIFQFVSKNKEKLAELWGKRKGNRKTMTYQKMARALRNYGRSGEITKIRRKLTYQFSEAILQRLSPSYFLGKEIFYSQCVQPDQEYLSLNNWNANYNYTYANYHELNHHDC
# In short: as §1
# [5] = biological target: ELF4 (Homo sapiens, UniProt Q99607 1-663); settings: protein: recombinant; tags: N-terminal GST; dsDNA, one strand shown
# In short: as §1
# [6] = biological target: T3, ELK4 (Homo sapiens, UniProt P28324-2 1-405); settings: protein: recombinant; tags: N-terminal GST; dsDNA, one strand shown
# T3 sequence: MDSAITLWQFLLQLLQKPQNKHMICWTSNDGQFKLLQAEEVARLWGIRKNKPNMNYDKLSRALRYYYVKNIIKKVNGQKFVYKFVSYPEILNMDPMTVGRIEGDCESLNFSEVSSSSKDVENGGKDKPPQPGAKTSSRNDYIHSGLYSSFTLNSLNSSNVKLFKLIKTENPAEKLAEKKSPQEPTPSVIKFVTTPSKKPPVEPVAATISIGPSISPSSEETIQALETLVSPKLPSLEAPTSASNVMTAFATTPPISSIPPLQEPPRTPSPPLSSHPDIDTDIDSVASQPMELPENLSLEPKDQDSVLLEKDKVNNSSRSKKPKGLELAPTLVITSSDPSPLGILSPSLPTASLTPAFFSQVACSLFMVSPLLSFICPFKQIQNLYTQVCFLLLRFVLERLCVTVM
# In short: as §1
# [7] = biological target: T4, ETV2 (Homo sapiens, UniProt O00321 1-342); settings: protein: recombinant; tags: N-terminal GST; dsDNA, one strand shown
# T4 sequence: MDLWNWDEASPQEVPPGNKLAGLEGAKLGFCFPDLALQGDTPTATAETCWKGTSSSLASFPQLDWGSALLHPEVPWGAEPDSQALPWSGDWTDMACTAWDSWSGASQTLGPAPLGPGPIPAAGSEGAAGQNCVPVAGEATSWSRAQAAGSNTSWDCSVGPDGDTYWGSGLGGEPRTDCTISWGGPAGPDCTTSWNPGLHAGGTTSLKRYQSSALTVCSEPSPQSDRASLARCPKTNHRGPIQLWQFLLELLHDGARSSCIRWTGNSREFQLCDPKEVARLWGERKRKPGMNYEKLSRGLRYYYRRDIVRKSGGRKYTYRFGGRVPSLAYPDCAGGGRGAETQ
# In short: as §1
# [8] = biological target: T5, ELF3 (Homo sapiens, UniProt P78545 1-371); settings: protein: recombinant; tags: N-terminal GST; dsDNA, one strand shown
# T5 sequence: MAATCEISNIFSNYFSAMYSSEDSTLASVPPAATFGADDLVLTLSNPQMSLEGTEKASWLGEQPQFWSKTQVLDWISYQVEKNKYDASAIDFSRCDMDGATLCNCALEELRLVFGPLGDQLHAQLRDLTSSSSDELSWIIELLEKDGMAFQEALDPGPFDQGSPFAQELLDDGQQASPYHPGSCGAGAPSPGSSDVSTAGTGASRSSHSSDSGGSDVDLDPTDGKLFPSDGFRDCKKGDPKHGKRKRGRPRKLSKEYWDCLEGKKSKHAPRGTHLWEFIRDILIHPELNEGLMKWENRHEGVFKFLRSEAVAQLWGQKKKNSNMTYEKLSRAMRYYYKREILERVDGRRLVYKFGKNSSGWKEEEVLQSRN
# In short: as §1
# [9] = biological target: CRX (Homo sapiens, UniProt O43186 1-299); settings: protein: recombinant; tags: N-terminal GST; dsDNA, one strand shown
# In short: as §1
# [10] = biological target: ETV1 (Homo sapiens, UniProt P50549 1-477); settings: protein: recombinant; tags: N-terminal GST; dsDNA, one strand shown
# In short: as §1
# ETV1, sequence (P50549 whole entry): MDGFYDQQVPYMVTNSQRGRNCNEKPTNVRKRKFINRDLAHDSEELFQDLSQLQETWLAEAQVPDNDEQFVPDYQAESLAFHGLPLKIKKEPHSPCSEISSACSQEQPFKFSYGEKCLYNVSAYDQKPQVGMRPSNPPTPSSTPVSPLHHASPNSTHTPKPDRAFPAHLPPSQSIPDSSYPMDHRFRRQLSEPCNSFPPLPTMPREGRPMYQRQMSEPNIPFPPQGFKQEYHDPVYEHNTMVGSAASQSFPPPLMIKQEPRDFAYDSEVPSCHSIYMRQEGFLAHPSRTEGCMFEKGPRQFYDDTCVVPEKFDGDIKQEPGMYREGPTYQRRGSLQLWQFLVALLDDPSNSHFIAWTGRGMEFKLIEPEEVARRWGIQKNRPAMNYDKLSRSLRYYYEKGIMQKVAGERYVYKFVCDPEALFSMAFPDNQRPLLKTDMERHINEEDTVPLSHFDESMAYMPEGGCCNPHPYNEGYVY
# ETV5, sequence (P41161 whole entry): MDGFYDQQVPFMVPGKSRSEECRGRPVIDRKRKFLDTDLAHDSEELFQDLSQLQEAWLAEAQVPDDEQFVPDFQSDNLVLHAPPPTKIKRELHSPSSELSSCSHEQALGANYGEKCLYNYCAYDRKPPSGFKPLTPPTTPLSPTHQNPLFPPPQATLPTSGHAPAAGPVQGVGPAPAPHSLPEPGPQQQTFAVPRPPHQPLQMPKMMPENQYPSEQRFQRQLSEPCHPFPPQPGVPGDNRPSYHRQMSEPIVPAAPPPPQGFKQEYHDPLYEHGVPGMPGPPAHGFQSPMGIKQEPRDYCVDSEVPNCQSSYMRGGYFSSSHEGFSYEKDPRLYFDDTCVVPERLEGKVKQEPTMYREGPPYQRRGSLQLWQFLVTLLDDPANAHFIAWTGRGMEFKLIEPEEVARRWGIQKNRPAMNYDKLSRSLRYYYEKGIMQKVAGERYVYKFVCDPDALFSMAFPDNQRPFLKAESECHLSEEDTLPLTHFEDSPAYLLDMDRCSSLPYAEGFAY
# CRX, sequence (O43186 whole entry): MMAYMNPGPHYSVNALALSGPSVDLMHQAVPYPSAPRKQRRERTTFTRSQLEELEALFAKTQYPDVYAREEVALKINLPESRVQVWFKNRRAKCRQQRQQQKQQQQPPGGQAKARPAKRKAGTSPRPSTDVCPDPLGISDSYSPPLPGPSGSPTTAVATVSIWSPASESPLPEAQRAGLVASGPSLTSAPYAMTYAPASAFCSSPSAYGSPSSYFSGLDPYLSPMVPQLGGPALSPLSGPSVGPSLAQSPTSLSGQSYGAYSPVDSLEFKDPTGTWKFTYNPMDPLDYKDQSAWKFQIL
# HSF1, sequence (Q00613 whole entry): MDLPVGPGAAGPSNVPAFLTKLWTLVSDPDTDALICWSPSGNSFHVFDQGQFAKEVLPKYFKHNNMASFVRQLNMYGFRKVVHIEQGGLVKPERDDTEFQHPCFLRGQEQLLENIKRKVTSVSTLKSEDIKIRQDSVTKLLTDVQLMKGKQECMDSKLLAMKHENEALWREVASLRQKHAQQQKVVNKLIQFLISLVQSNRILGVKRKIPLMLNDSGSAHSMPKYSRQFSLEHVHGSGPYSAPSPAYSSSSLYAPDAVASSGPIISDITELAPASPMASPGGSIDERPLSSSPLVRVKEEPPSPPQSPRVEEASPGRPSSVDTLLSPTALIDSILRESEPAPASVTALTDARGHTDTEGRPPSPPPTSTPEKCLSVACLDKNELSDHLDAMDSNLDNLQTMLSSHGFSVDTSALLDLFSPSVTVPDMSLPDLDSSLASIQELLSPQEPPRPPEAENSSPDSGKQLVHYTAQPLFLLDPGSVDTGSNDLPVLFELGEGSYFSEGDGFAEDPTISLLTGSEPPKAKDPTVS
# ELF4, sequence (Q99607 whole entry): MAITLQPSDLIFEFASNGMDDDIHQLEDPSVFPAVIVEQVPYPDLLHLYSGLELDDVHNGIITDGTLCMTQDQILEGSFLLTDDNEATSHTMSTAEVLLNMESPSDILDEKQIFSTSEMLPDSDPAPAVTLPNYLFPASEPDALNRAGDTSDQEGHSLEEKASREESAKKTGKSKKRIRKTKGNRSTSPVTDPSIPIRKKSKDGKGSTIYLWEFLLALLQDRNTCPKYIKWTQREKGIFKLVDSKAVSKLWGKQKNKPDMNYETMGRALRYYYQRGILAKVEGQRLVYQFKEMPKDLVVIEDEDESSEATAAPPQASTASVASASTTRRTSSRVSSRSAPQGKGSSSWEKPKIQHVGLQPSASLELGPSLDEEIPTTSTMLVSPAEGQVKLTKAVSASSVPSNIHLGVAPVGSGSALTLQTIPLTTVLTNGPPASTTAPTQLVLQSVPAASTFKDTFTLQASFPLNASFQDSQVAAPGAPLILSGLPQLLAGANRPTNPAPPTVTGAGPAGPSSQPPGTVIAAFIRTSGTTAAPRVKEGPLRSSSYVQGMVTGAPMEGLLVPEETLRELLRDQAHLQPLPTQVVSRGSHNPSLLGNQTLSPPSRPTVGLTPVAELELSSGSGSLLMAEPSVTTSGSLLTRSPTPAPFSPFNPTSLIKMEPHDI
sequence,measurement,setting,value
TTGTCT,binding signal,[1],"1.24 fold enrichment (6-mer frequency, TF over GST control)"
same,binding signal,[2],"1.29 fold enrichment (6-mer frequency, TF over GST control)"
same,binding signal,[3],"1.14 fold enrichment (6-mer frequency, TF over GST control)"
same,binding signal,[4],"1.3 fold enrichment (6-mer frequency, TF over GST control)"
same,binding signal,[5],"1.18 fold enrichment (6-mer frequency, TF over GST control)"
same,binding signal,[6],"1.22 fold enrichment (6-mer frequency, TF over GST control)"
same,binding signal,[7],"1.27 fold enrichment (6-mer frequency, TF over GST control)"
same,binding signal,[8],"1.34 fold enrichment (6-mer frequency, TF over GST control)"
same,binding signal,[9],"1.15 fold enrichment (6-mer frequency, TF over GST control)"
same,binding signal,[10],"1.2 fold enrichment (6-mer frequency, TF over GST control)"
